Compounds with a hit are over-represented: about 5.3% of the library has one in this group of screens.
Marburg entry inh: Marburg virus entry inhibition; Marburg virus pseudotyped entry inhibition, cell reporter; Potency, µM (series often up to 37.8 µM), for the others: top-dose activity change, negative = inhibition, actives largely listed as inhibitors; 300,000 tested, 1.8% active; calls by dose curve; tested in HEK293 cells
Vaccinia mCherry: vaccinia inhibition (mCherry reporter); Vaccinia virus mCherry reporter infection, fluorescence; Potency, µM (titrated, usually from 36.5 µM), without a hit: top-dose activity change, negative = inhibition, hits mostly inhibitors; 310,000 tested, 0.63% active; AID 720579; calls by dose curve; tested in A549 cells; also: nearly all actives have a fitted effect of over 35% in size
VACV Venus inh: inhibitors of vaccinia virus (Venus reporter); Potency, µM (highest dose often 36.5 µM), without a hit: top-dose activity change, negative = inhibition, most hits filed as inhibitors; 330,000 tested, 0.46% active; Vaccinia virus Venus reporter expression, fluorescence; calls by dose curve; tested in A549 cells; also: nearly all actives have a fitted effect of over 30% in size
HCV inh: inhibitors of hepatitis C virus infection; Huh7.5.1 HCVcc-Cre infection, luciferase reporter, 44 h; Potency, µM (titrated, usually from 41.8 µM), for the others: at the top dose activity change, negative = inhibition, most hits filed as inhibitors; AID 651820; 340,000 tested, 3.4% active; active = well fitted inhibition curve with a large enough effect; inconclusive = small, poorly fitted or top-dose-only effect, or another doubt; inactive = no such curve, though single readings can be large or run the other way
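Cells seeded at 1,000/well and cultured 4 h, then compounds added followed by HCVcc-Cre virus (~0.5 moi). After 44 h further culture, luciferase substrate was added, plates held 15 min at room temperature, and luminescence read for 15 sec.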
FMDV antiviral: blocks foot and mouth disease virus; FMDV antiviral cell-based qHTS; Potency, µM (doses to about 57.9 µM), inactives show top-dose activity change, negative = inhibition, most hits filed as inhibitors; 410,000 tested, 1.2% active; calls by dose curve; tested in HEK293T cells; also: read-out not given here; nearly all actives have a fitted effect of over 45% in size
LASV entry inh: blocks Lassa virus binding to or entry into cells | Lassa virus pseudotype entry inhibition, cell reporter | Potency, µM (series often up to 37.9 µM), for the others: at the highest dose activity change, negative = inhibition, actives largely listed as inhibitors | 300,000 tested, 1.2% active | AID 540256; calls by dose curve; tested in HEK293 cells; also: nearly all actives have a fitted effect of over 50% in size
* = called active by the depositor; ! = not active in a repeat; [ ] = another dose, or the depositor's remark. % is scaled to controls: 0 for no effect and ±100 for the full control effect; potency is read from the fitted curve at half-maximal effect.

Results for O=C1C=CC(O)(c2cc(=O)c3c(O)cc(O)cc3o2)C=C1 ?
Marburg entry inh: inconclusive; Vaccinia mCherry: 11.2µM*; VACV Venus inh: inconclusive; HCV inh: inconclusive; FMDV antiviral: 17.8µM*; LASV entry inh: inconclusive

Results for CN(C)c1ccc(/C=C/c2ccnc3ccccc23)cc1O ?
Vaccinia mCherry: -16.5%; VACV Venus inh: 13.6%

How did COc1cccc(C(NC(C)=O)c2nc(-c3cccc4cccnc34)cs2)c1 (configuration not stated) do in these assays?
Vaccinia mCherry: -12.2%; VACV Venus inh: -8.7%; FMDV antiviral: -3.3%

What do the screens show for `O=C(N/N=C/c1ccc([N+](=O)[O-])o1)c1cc(-c2ccc(-c3ccccc3)cc2)nc2ccccc12`?
Marburg entry inh: inconclusive; Vaccinia mCherry: inconclusive; VACV Venus inh: -2.6%; HCV inh: -52.3%; FMDV antiviral: inconclusive; LASV entry inh: inconclusive

What do the screens show for `Cc1nc(N2CCN(c3ccccc3)CC2)nc2c1C(=O)CC(C)C2` (configuration not stated)?
Marburg entry inh: inconclusive; HCV inh: 11.2µM*; FMDV antiviral: 0.6%; LASV entry inh: 4.8%

What do the screens show for `Cc1ccccc1CN1[C@H](C)[C@H](c2ccccc2)OCCS1(=O)=O`?
Vaccinia mCherry: -26.3%; VACV Venus inh: -16.3%

What do the screens show for `COC(=O)C1=C(c2ccc(-c3ccccc3)c(F)c2)C[C@@H]2CC[C@H]1N2C(=O)NCC1CC1`?
Vaccinia mCherry: -29.0%; VACV Venus inh: inconclusive; HCV inh: inconclusive; FMDV antiviral: inconclusive

What do the screens show for `COc1ccc(NC(=O)c2oc3ccc(S(=O)(=O)N4CCC5(CC4)OCCO5)cc3c2C)cc1`?
Marburg entry inh: 20.6µM*!; HCV inh: 12.6µM*; FMDV antiviral: 12.6µM*; LASV entry inh: inconclusive

What do the screens show for `CCN1C=C(Cc2cccs2)C2=C(C1)C(c1cccs1)C(C#N)=C(N)O2` (configuration not stated)?
Marburg entry inh: inconclusive; Vaccinia mCherry: inactive; VACV Venus inh: -14.5%; HCV inh: inconclusive; FMDV antiviral: 20µM*; LASV entry inh: -23.8%

What do the screens show for `O=C1C(=O)N(C2CCN(C(=O)c3cccc(Cl)c3)CC2)CCN1Cc1ccc(F)cc1`?
Vaccinia mCherry: -6.9%; VACV Venus inh: -3.2%; FMDV antiviral: -18.0%; LASV entry inh: 28.4%[46.1 µM]

How did CCOC(=O)c1sc(NNC(=O)c2ccc(C)cc2)nc1C do in these assays?
Marburg entry inh: -12.1%[46.1 µM]; Vaccinia mCherry: -23.3%[7.34 µM]; VACV Venus inh: -4.9%[7.34 µM]; HCV inh: -17.7%; FMDV antiviral: 26.0%; LASV entry inh: -26.6%

Results for CCc1nn2c(-c3ccccc3OC)ccnc2c1-c1ccccc1 ?
Marburg entry inh: -21.6%[46.1 µM]; Vaccinia mCherry: -13.1%; VACV Venus inh: -14.4%; FMDV antiviral: 0.0%; LASV entry inh: inconclusive

How did COC(=O)C1=C(c2ccc(OCc3ccccc3)cc2)C[C@@H]2CC[C@H]1N2C(=O)NCc1ccccc1 do in these assays?
Vaccinia mCherry: inconclusive; VACV Venus inh: -22.7%; HCV inh: 10µM*; FMDV antiviral: inconclusive

What do the screens show for `CCCSc1nc2sc3c(c2c(=O)n1-c1ccc(C)c(Cl)c1)CCN(C(C)=O)C3`?
Marburg entry inh: -28.5%[46.1 µM]; Vaccinia mCherry: -13.7%; VACV Venus inh: -16.5%; FMDV antiviral: 0.0%; LASV entry inh: -24.4%[46.1 µM]

Results for Cc1cc(C(=O)NCc2nnc3n2CCN(Cc2ccc4c(c2)Cc2ccccc2-4)CC3)c(C)o1 ?
Vaccinia mCherry: -9.5%; VACV Venus inh: -6.4%; FMDV antiviral: -27.6%

How did COc1ccc(CNS(=O)(=O)c2c(C(=O)N3CCCCCC3)c(C)n(C)c2C)cc1 do in these assays?
Marburg entry inh: 12.8%[46.1 µM]; Vaccinia mCherry: inactive; VACV Venus inh: -1.2%; HCV inh: 26.4%; FMDV antiviral: 17.7%; LASV entry inh: 29.1%[46.1 µM]

Results for Cc1sc2ncnc(N3CCC(C(=O)NNC(=O)COc4cccc(C(F)(F)F)c4)CC3)c2c1C ?
Marburg entry inh: -0.4%; Vaccinia mCherry: inactive; VACV Venus inh: -14.8%; HCV inh: -10.4%; FMDV antiviral: 25.1µM*; LASV entry inh: 3.3%

What do the screens show for `CCOc1ccc(NC(=O)c2ccc(OCC3CCCO3)cc2)cc1S(=O)(=O)N(CC)CC` (configuration not stated)?
Marburg entry inh: -39.3%; Vaccinia mCherry: -12.0%; VACV Venus inh: -18.3%; HCV inh: inconclusive; FMDV antiviral: inconclusive; LASV entry inh: -1.6%

What do the screens show for `O=c1[nH]nc(Cc2ccc([N+](=O)[O-])cc2)c2ccccc12`?
Marburg entry inh: -18.1%; Vaccinia mCherry: -20.3%; VACV Venus inh: -13.9%; HCV inh: -21.5%; FMDV antiviral: inconclusive; LASV entry inh: -8.5%

How did CCOC(=O)C1CCCN(C(=O)Cn2ncn3c(cc4sc(CC)cc43)c2=O)C1 (configuration not stated) do in these assays?
Marburg entry inh: 8.4%[46.1 µM]; Vaccinia mCherry: -10.1%; VACV Venus inh: -2.7%; FMDV antiviral: -25.3%

What do the screens show for `Cc1cc(C)cc(OCC(O)CN2CCC(CN3C(=O)c4cccc5cccc(c45)C3=O)CC2)c1` (configuration not stated)?
Marburg entry inh: -0.9%; Vaccinia mCherry: inconclusive; VACV Venus inh: inconclusive; HCV inh: 2.24µM*; FMDV antiviral: inconclusive

What do the screens show for `CN(C)C(=O)c1ccc(/C=C/c2ccnc3ccccc23)cc1`?
Vaccinia mCherry: -21.9%; VACV Venus inh: 0.7%

Results for CCOC(=O)c1c(Nc2ccc(OC)cc2)nnc(-c2ccccc2)c1-c1ccccc1 ?
Marburg entry inh: -2.5%[46.1 µM]; Vaccinia mCherry: -14.7%; VACV Venus inh: -16.1%; FMDV antiviral: inconclusive; LASV entry inh: inconclusive

Results for CCN1CC2=C(OC(N)=C(C#N)C2c2ccccc2)/C(=C\c2ccccc2)C1 (configuration not stated) ?
Marburg entry inh: inconclusive; VACV Venus inh: -13.2%; HCV inh: inconclusive; FMDV antiviral: 22.4µM*; LASV entry inh: inconclusive

What do the screens show for `COc1ccc(C(C(=O)NC2CCCC2)N(C(=O)c2ccoc2C)c2ccc(C)cc2)cc1` (configuration not stated)?
Marburg entry inh: -25.5%; Vaccinia mCherry: -8.7%; VACV Venus inh: -15.4%; HCV inh: -12.2%; FMDV antiviral: -7.2%; LASV entry inh: inconclusive

How did Cc1ccc(CNCc2cn[nH]c2-c2ccc(C)cc2)cc1 do in these assays?
Vaccinia mCherry: inconclusive; VACV Venus inh: -19.2%

Results for Cc1ccsc1/C=N/Nc1cccc(C(=O)O)c1 ?
Marburg entry inh: inconclusive; Vaccinia mCherry: -17.9%; VACV Venus inh: -5.3%; HCV inh: 23.7%; FMDV antiviral: 4.47µM*; LASV entry inh: inconclusive

How did O=C(Nc1ccc(Cl)cc1)c1ccc(OCC2CCCO2)cc1 (configuration not stated) do in these assays?
Marburg entry inh: inconclusive; Vaccinia mCherry: -23.1%; VACV Venus inh: -12.5%; HCV inh: -29.5%; FMDV antiviral: 7.4%; LASV entry inh: inconclusive

How did COC(=O)c1c(NC(=O)/C=C/C(=O)O)sc(Cc2ccccc2)c1C do in these assays?
Marburg entry inh: 11.2µM*; Vaccinia mCherry: -27.4%; VACV Venus inh: -13.4%; HCV inh: -4.6%; FMDV antiviral: inconclusive; LASV entry inh: -5.9%

How did Cc1nn(-c2ccc(NC(=O)c3ccncc3)cc2)c(C)c1Cl do in these assays?
Marburg entry inh: inconclusive; Vaccinia mCherry: -11.8%; VACV Venus inh: -14.0%; HCV inh: 3.16µM*; FMDV antiviral: 17.8µM*; LASV entry inh: inconclusive

How did CN(C)CC/C=C1\c2ccc(F)cc2Sc2cc(F)c(Cl)cc21 do in these assays?
HCV inh: 12.6µM*; FMDV antiviral: inconclusive
